Sampled rows, rich in hits. Any-hit rate of the full collection: about 2.8%.
SENP8 block-1 = SENP8 protease inhibitors, primary screen, biochemical, luminescence; hit rate 1.2% among 330,000; inhibition, % at 10 µM; AID 2540, 2010; purified SENP8, Z-RLRGG-aminoluciferin cleavage; Sentrin-specific protease 8 (Homo sapiens), Q96LD8; in the data active = inhibition above about 50%
SENP8 block-2 = human SENP8 protease inhibitors, primary screen, biochemical, fluorescence, Nedd8 protein substrate, uHTS. Sentrin-specific protease 8 (Homo sapiens), Q96LD8. recombinant SENP8. inhibition, % at 20 µM. hit rate 0.64% among 360,000. AID 602440, 2012; in the data active = inhibition mostly above about 40%, no sharp cut-off; inactive = mostly below about 27%
HSP90 refold inh = HSP90 inhibitors, primary screen, cell lysate, luminescence; Heat shock protein HSP 90 (rabbit reticulocyte lysate; luciferase refolding); inhibition, % at 5.6 µM; hit rate 0.91% among 290,000; Rabbit reticulocyte lysate, luciferase refolding luminescence, 3 h;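 active = inhibition above the screen-wide mean plus 3 SD, computed separately per campaign, cut at about 16% in these data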;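 note: inhibitors lower the luminescence because luciferase stays unfolded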
SENP6 inh = SENP6 protease inhibitors, primary screen, biochemical, luminescence, uHTS; Recombinant SENP6 catalytic domain, aminoluciferin luminescence; Sentrin-specific protease 6 (Homo sapiens), Q9GZR1; inhibition, % at 10 µM; hit rate 1.8% among 330,000; AID 2599, 2010;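 active = inhibition above about 50% at the single tested dose, limit read from the data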
SENP7 inh = SENP7 protease inhibitors, primary screen, biochemical, luminescence, uHTS; recombinant SENP7, Z-RLRGG-aminoluciferin luminescence, 40 min; Sentrin-specific protease 7 (Homo sapiens), Q9BQF6; inhibition, % at 5 µM; hit rate 1.5% among 330,000; AID 434973, 2010;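 active = inhibition above about 50% at the single test dose, limit read from the data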
Target sequence (Q9BQF6 706-1050 limits assumed): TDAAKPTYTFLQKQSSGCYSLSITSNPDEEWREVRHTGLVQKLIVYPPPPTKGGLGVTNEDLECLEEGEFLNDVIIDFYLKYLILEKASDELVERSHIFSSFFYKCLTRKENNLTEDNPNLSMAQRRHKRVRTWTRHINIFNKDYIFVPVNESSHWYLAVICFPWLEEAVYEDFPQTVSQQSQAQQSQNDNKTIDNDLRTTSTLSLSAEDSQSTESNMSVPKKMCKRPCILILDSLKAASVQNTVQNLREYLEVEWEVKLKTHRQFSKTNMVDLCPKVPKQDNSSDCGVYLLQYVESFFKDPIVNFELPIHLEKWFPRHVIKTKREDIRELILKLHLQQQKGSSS
SENP8 inh conf = human SENP8 protease inhibitors, confirmation, biochemical, Nedd8 protein substrate, single concentration; shares compounds with SENP8 block-2; purified SENP8, Nedd8-AMC/pro-Nedd8 cleavage fluorescence, 30 min; inhibition, % at 25 µM; hit rate 15% among 1,400; in the data active = inhibition mostly above about 39%, no sharp cut-off; inactive = mostly below about 34%
Numbers stand for hits; 0 = inactive; - = no result given.

SMILES	SENP8 block-1	SENP8 block-2	HSP90 refold inh	SENP6 inh	SENP7 inh	SENP8 inh conf
O=C(COc1ccccc1)NNc1nc2c(F)cc(F)cc2s1	0	0	0	0	0	-
C/C(CC(C)C)=N/Nc1ccc([N+](=O)[O-])cc1[N+](=O)[O-]	0	0	0	0	0	-
Cc1nc(-c2ccccc2)sc1C(=O)NS(=O)(=O)c1ccc(CN2CCN(c3ccccc3)CC2)cc1	-	0	-	-	-	-
O=c1cc(-c2ccc(O)cc2)oc2cc(O)c([C@@H]3O[C@H](CO)[C@@H](O)[C@H](O)[C@H]3O)c(O)c12	0	45	-	0	0	0
Cc1cc(Nc2ccc(F)cc2)c2ccccc2n1	-	0	-	-	-	-
COC(=O)c1ccc(NC(=O)C2CCN(S(C)(=O)=O)CC2)cc1	0	0	0	0	0	-
O=C(/C=C/NNC(=O)c1ccc(Cl)cc1)c1ccccc1	0	39	0	0	0	0
COc1ccc(N=C2S/C(=C\c3ccc(C)s3)C(=O)N2CC(C)C)cc1	0	44	0	0	0	0
COc1ccc(OC)c(S(=O)(=O)Nc2cccc3c(O)cccc23)c1	0	48	-	0	0	0
COC(=O)N=Nc1c(O)[nH]c2ccc(Br)cc12	0	0	0	0	0	-
Cn1nc2sc3ccccc3n2c(=O)c1=O	0	0	0	0	0	-
CCOc1ccc(S(=O)(=O)NC(C)C(=O)NCc2ccccn2)cc1 (stereo not given)	0	0	0	0	0	-
COc1cccc2nc3cc(C)c(C)cc3nc12	95	42	0	91	97	78
O=C(/C=C/c1cccs1)c1ccc([N+](=O)[O-])cc1	0	50	0	0	0	0
CC1CCN(c2cc(N3CCOCC3)c([N+](=O)[O-])cc2F)CC1	0	41	0	0	0	0
Cn1c(SCC(=O)N2CCCC2)nc2c(c1=O)SCC2	-	0	-	-	-	-
CC1(C(=O)Nc2ccc3c(c2)OCCO3)CCN1Cc1ccc2ccccc2c1 (stereo not given)	-	40	-	-	-	0
CCOC(=O)/C(C#N)=C/c1cc(C)n(-c2ccc(Br)cc2)c1C	0	-	0	0	0	-
O=C(OCC(=O)N1CCCC1)c1cccs1	0	48	0	0	0	0
COCCSc1ccccc1C(=O)Nc1ccc([N+](=O)[O-])cc1OC	0	0	0	0	0	-
Cc1nonc1OC(C)CNc1ccc([N+](=O)[O-])cc1 (stereo not given)	0	46	0	0	0	0
CCCCn1c2ccc(F)cc2c2nnc(NN)nc21	0	71	0	0	0	0
CCOc1ccccc1NC1=C(Cl)C(=O)N(Cc2ccccc2)C1=O	0	41	0	0	0	0
O=C(Nc1nc2ccc(F)cc2s1)c1ccc([N+](=O)[O-])o1	-	0	-	-	-	-
Cc1ccc(C(=O)CCC(=O)N(C)CC(=O)Nc2ccccc2Br)cc1	0	0	0	0	0	-
SMILES	SENP8 block-1	SENP8 block-2	HSP90 refold inh	SENP6 inh	SENP7 inh	SENP8 inh conf
COc1ccc(C=C(C#N)c2ccc(OC)cc2)cc1	-	0	-	-	-	-
CC(C)C[C@H](NC(=O)N1CC(=O)Nc2ccccc21)C(=O)N[C@H](Cc1c[nH]c2ccccc12)C(=O)O	0	51	0	0	0	0
COc1ccc(N2CCN(C(c3cccs3)C(C)NS(=O)(=O)c3ccccc3)CC2)cc1 (stereo not given)	0	0	0	0	0	-
COCc1c(C)cc(C)c(/C=N/O)c1C	0	47	0	0	0	0
COc1ccccc1N1C(=O)c2cccnc2C1=O	0	0	0	0	0	-
O=C(O)c1ccccc1S(=O)(=O)NCC(O)COC1CCCCC1 (stereo not given)	0	43	0	0	0	0
CCN(CC)CCn1c(OC)cc(=O)[nH]c1=O	0	43	0	0	0	0
Cc1cc(O)c(C(C)C)cc1N=Cc1ccc([N+](=O)[O-])cc1	-	95	-	-	-	0
O=c1cnnc(Nc2cccc(F)c2)[nH]1	0	0	0	0	0	-
Clc1ccc2nc3ccccc3cc2c1	-	0	-	-	-	-
COc1ccccc1CNC(=O)CNC(=O)[C@@H]1Cc2ccccc2CN1	0	0	0	0	0	-
COc1ccc(NCC(=O)N/N=C2\CCc3ccccc32)cc1	0	40	0	0	0	0
C=Cn1ccnc1CC(O)c1ccc(OC)cc1 (stereo not given)	0	44	-	0	0	0
O=C(Nc1ccn(Cc2ccccc2F)n1)c1ccc(COc2ccccc2Cl)cc1	0	0	0	0	0	-
COc1cc(C)c(S(=O)(=O)NCc2cccs2)cc1C	0	41	0	0	0	0
NS(=O)(=O)c1ccc2c(c1)C(=NO)c1cc(S(N)(=O)=O)ccc1-2	0	0	0	0	0	-
CCCCOc1ccc(/C=c2\sc3ncnn3c2=O)cc1	0	0	0	0	0	-
CCOC(=O)/C(C#N)=C1/C=Cc2ccccc2N1CC	0	41	0	0	0	0
CCOc1cc(/C=N/n2nnnc2N)ccc1OCc1c(C)no[n+]1[O-]	0	0	0	0	0	-
CN(C)/N=C/c1ccc(Sc2ccccc2[N+](=O)[O-])o1	0	0	0	0	0	-
O=[N+]([O-])c1ccc(Cl)cc1Sc1cccc2cccnc12	0	42	0	0	0	0
